# Measurements from PubChem BioAssay.
# Active and inactive are the calls of the source.
# Tests used:
# [1] = system: Plasmodium falciparum Sir2 (PF13_0152, Sir2A); test: Plasmodium falciparum Sir2A binding compounds – biochemical, small-molecule microarray, 635 nm fluorescence, primary screen (AID 1098); conditions: fluorescence 635 nm, higher = more signal;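 also: score merges spot fluorescence intensity with its signal-to-noise ratio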
# [2] = probe aDKK1 binding to arrayed compounds – biochemical, biotinylated probe, 635/667 nm fluorescence, primary screen (AID 1099); conditions: small-molecule microarray, higher = more signal;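 also: score merges 667nm spot fluorescence with signal to noise across triplicate slides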
# [3] = probe aCHRDL2 binding to arrayed compounds – biochemical, biotinylated probe, 635/667 nm fluorescence, primary screen (AID 1100); conditions: small-molecule microarray, higher = more signal
# [4] = change in splice reporter luminescence, either direction, cell-based, HEK293, spliceosome inhibition project, primary screen (AID 1101); conditions: HEK293 splicing luciferase reporter, 24 h, higher = more signal, called active from +8 up or from −8 down;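 also: HEK293 cells carrying a splicing-competent luciferase reporter gene; test concentration not given here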
# [5] = target: Fibroblast growth factor 10 (Homo sapiens) (UniProt O15520); test: compounds binding fibroblast growth factor 10 – biochemical, small-molecule microarray, 635 nm fluorescence, primary screen (AID 1102); conditions: FGF10 binding, fluorescence 635 nm, higher = more signal
# Fibroblast growth factor 10 (Homo sapiens), sequence (O15520 whole entry, looked up): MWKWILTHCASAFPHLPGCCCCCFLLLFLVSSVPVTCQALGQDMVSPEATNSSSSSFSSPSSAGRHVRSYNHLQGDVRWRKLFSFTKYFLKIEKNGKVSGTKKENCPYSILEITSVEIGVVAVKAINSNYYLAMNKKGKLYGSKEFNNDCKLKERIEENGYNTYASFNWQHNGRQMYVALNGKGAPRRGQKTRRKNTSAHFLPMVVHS
# [6] = system: glycogen synthase kinase-3 (GSK3A per assay name; protocol says GSK3B); test: compounds binding glycogen synthase kinase-3 – biochemical, small-molecule microarray, 635 nm fluorescence, GSK3A, primary screen (AID 1103); conditions: fluorescence 635 nm, higher = more signal; also: the record names both GSK3A and GSK3B
# [7] = target: Epidermal growth factor receptor (Homo sapiens) (UniProt P00533); test: compounds binding epidermal growth factor receptor – biochemical, small-molecule microarray, 635 nm fluorescence, primary screen (AID 1104); conditions: EGFR binding, higher = more signal;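 also: score merges 667 nm emission intensity with spot signal to noise over triplicate slides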
# Epidermal growth factor receptor (Homo sapiens), sequence (P00533 whole entry, looked up): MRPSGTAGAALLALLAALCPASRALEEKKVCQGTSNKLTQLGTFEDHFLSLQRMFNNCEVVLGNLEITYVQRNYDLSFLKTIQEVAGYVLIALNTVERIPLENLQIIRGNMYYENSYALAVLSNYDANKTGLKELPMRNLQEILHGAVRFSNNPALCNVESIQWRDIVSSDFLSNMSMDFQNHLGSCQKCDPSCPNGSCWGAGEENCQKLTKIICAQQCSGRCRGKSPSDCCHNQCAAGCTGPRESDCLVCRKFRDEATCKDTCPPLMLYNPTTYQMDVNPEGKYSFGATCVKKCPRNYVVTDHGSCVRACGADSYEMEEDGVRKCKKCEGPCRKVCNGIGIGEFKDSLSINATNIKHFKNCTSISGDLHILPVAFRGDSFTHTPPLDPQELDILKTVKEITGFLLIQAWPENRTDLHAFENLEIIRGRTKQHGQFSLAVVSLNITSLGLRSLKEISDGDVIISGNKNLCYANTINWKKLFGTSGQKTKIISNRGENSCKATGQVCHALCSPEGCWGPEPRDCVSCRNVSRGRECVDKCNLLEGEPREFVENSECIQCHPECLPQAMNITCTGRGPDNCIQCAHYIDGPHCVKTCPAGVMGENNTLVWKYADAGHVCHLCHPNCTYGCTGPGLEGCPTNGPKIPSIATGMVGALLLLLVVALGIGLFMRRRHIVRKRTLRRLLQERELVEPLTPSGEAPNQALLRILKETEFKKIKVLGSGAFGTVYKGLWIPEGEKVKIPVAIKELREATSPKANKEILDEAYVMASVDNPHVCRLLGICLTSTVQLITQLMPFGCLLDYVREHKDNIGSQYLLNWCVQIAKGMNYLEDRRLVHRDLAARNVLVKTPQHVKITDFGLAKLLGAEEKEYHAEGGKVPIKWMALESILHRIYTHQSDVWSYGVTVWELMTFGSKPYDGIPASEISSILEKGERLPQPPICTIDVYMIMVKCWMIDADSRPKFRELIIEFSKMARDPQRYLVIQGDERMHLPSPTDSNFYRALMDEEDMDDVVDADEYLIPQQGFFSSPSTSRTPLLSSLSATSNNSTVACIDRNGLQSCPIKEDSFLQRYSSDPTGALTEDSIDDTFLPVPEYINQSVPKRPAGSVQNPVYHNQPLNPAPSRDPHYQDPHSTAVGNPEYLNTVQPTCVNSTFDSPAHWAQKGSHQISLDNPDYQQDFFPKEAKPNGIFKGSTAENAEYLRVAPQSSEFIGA
# [8] = target: Follistatin-related protein 3 (Homo sapiens) (UniProt O95633); test: compounds binding follistatin-related protein 3 – biochemical, small-molecule microarray, 635 nm fluorescence, primary screen (AID 1105); conditions: FSTL3 binding, higher = more signal;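 also: score merges emission near 667 nm and signal to noise per printed spot across three slides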
# Follistatin-related protein 3 (Homo sapiens), sequence (O95633 whole entry, looked up): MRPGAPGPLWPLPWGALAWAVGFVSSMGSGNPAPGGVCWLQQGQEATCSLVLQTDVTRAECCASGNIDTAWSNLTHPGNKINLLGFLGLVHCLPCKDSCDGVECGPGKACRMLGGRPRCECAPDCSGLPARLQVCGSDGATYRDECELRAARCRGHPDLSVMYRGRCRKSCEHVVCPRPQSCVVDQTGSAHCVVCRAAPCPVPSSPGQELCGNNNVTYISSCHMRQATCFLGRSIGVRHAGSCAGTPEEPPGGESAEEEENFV
# [9] = target: Dickkopf-related protein 1 (Homo sapiens) (UniProt O94907); test: small molecules binding DKK1 protein – biochemical, small-molecule microarray, 635 nm fluorescence scan, primary screen (AID 1106); conditions: higher = more signal;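 also: score merges emission near 667 nm with signal to noise over three replicate slides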
# Dickkopf-related protein 1 (Homo sapiens), sequence (O94907 whole entry, looked up): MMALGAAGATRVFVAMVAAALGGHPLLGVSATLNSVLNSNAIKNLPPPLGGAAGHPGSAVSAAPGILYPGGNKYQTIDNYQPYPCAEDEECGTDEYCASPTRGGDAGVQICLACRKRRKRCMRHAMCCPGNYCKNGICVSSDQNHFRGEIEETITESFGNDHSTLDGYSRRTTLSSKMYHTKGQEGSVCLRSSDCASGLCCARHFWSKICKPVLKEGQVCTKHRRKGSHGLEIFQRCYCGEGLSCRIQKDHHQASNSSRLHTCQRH
# [10] = system: Inhibin beta A chain (activin A); test: small molecules binding activin A – biochemical, small-molecule microarray, 635 nm fluorescence scan, primary screen (AID 1107); conditions: INHBA, higher = more signal;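 also: mouse activin A protein probed at 4.33 µg/mL on printed slides; score merges bound-protein fluorescence near 667 nm with spot signal-to-noise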
# [11] = system: Human papillomavirus type 1a protein E7 (residues 44-93); test: small molecules binding HPV E7 44-93 – biochemical, small-molecule microarray, residues 44-93, 635 nm fluorescence, primary screen (AID 1108); conditions: fluorescence 635 nm, higher = more signal;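 also: E7 fragment applied at 1 µg/mL in TBST for 1 h at 4 C; score combines spot fluorescence with its signal to noise ratio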
# [12] = hepatitis C replication reporter changes, two-sided – Huh7 cells, luciferase reporter, HCV replication inhibitor project, primary screen (AID 1109); conditions: Huh7 HCV replicon luciferase reporter, 48 h; higher = more signal;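 also: huh7 hepatoma cells harbouring a luciferase neomycin HCV replicon reporter; luciferase luminescence as measure of HCV replicon replication; test concentration not given here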
# [13] = target: Left-right determination factor 2 (Homo sapiens) (UniProt O00292); test: small molecules binding LEFTY2 protein – biochemical, small-molecule microarray, 635 nm fluorescence scan, primary screen (AID 1110); conditions: higher = more signal
# Left-right determination factor 2 (Homo sapiens), sequence (O00292 whole entry, looked up): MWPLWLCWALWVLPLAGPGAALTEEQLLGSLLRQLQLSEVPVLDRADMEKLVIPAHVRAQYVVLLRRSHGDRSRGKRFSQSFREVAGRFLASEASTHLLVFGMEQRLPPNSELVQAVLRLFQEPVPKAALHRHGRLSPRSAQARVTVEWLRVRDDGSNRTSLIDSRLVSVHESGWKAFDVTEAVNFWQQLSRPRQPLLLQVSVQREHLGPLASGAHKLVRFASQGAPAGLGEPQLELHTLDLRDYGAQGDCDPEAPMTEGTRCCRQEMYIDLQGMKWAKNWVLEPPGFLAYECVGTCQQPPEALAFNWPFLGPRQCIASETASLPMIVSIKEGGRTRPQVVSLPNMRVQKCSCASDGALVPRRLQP
# [14] = target: Calmodulin-1 (Homo sapiens) (UniProt P0DP23); test: small molecules binding calmodulin-1 with EGTA – biochemical, small-molecule microarray, Cy5-labelled CALM1, profiling panel (AID 1111); conditions: Cy5-CALM1 binding fluorescence, higher = more signal;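 also: labelled calmodulin applied in Tris saline Tween buffer holding calcium plus EGTA and DTT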
# [15] = target: Calmodulin-1 (Homo sapiens) (UniProt P0DP23); test: small molecules binding Ca-loaded calmodulin-1 – biochemical, small-molecule microarray, Cy5-labelled CALM1, plus calcium, artefact control for SMM control-protein annotation, profiling panel (AID 1112); conditions: Cy5-CALM1 binding fluorescence, higher = more signal;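 also: score merges spot fluorescence with signal to noise from triplicate slides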
# [16] = probe aWnt5a binding to arrayed compounds – biochemical, biotinylated probe, 635/667 nm fluorescence, primary screen (AID 1113); conditions: small-molecule microarray, higher = more signal;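 also: score merges 667 nm fluorescence intensity with signal-to-noise per printed feature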
# [17] = probe aShh binding to arrayed compounds – biochemical, biotinylated probe, 635/667 nm fluorescence, primary screen (AID 1114); conditions: small-molecule microarray, higher = more signal;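 also: probe is biotin-labelled aShh protein from a stem cell growth factor screen; measures binding of labelled protein to compounds printed on the slide; score merges feature fluorescence at 667 nm with signal-to-noise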
# [18] = probe aNog binding to arrayed compounds – biochemical, biotinylated probe, 635/667 nm fluorescence, primary screen (AID 1115); conditions: small-molecule microarray, higher = more signal;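 also: probe is biotinylated aNog protein used at 0.15 µg/mL for 1 h at 4 C; z-score combines 667 nm fluorescence of each spot with its signal to noise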
# [19] = target: Torsin-1A-interacting protein 1 (Homo sapiens) (UniProt Q5JTV8); test: compound microarray binding of lysate hLAP1 – cell lysate, small-molecule microarray, COS7 lysate, 635/667 nm fluorescence, primary screen (AID 1116); conditions: 635 nm fluorescence, higher = more signal
# Torsin-1A-interacting protein 1 (Homo sapiens), sequence (Q5JTV8 whole entry, looked up): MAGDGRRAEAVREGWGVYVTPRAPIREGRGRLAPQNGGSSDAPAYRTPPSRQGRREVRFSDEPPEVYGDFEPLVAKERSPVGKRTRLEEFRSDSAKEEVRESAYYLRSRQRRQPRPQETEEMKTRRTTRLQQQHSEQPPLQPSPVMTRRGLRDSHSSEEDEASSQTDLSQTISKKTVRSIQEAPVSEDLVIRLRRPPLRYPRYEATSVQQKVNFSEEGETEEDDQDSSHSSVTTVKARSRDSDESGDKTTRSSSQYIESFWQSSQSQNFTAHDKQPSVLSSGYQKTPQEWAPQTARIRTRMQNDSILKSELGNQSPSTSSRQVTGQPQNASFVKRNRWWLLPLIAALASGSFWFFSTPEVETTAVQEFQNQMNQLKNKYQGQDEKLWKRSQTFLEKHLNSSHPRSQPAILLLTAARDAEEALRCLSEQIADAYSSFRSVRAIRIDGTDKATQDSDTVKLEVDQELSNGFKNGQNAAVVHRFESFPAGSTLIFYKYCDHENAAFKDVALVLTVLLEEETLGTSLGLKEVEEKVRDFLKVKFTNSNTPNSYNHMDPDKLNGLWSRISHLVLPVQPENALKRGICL
# [20] = target: Alpha-bungarotoxin (Bungarus multicinctus) (UniProt P60615); test: compounds binding labelled alpha-BTX control protein – biochemical, small-molecule microarray, Alexa647 label, 635/667 nm fluorescence, artefact control for SMM control protein annotation, profiling panel (AID 1117); conditions: alpha-BTX-A647 binding fluorescence, higher = more signal
# Alpha-bungarotoxin (Bungarus multicinctus), sequence (P60615 whole entry, looked up): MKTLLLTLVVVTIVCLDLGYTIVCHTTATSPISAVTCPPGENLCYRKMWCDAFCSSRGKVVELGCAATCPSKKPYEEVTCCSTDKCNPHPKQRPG
SMILES,composite z-score [1],composite z-score [2],composite z-score [3],z-score [4],composite z-score [5],composite z-score [6],composite z-score [7],composite z-score [8],composite z-score [9],composite z-score [10],composite z-score [11],z-score [12],composite z-score [13],composite z-score [14],composite z-score [15],composite z-score [16],composite z-score [17],composite z-score [18],composite z-score [19],composite z-score [20]
CN1C(=O)C2C=CC(C(O)c3ccccc3)N(N(c3ccccc3)c3ccccc3)C2C1=O (stereo not given),1.59,0.629,0.632,0.597 (inactive),-0.113,-0.372,0.142,0.455,0.254,1.07,-0.364,-0.442,0.618,-0.315,-0.717,0.0181,-0.0904,0.235,0.911,0.514
C=CCC(OC(C)=O)[C@@H]1[C@@H](N(Cc2cc3ccccc3o2)C(=O)c2cccc3ccccc23)c2cc(OCCCO)ccc2N1C(=O)c1ccc(-c2ccccc2)cc1 (stereo not given in full),-0.424,0.365,0.531,-1.82 (inactive),0.0822,-0.34,-0.0077,0.176,-0.0541,0.971,-0.0367,0.0372,-0.126,0.132,0.908,0.0368,-0.0553,-0.219,0.235,0.359
COCCOC(=O)N1C(=O)[C@@]2(c3cc(C#CCCO)ccc31)[C@H](C(N)=O)[C@H]1C(=O)O[C@H](c3ccccc3)[C@H](c3ccccc3)N1[C@@H]2c1ccc(O)cc1,1.22,-0.163,0.489,0.477 (inactive),0.344,-0.124,-0.376,-0.131,0.0665,0.275,-0.48,0.11,-0.142,-0.0162,0.461,-0.0197,-0.0035,0.0107,0.169,0.244
C=CCC(OC(C)=O)[C@@H]1[C@@H](N(Cc2ccc(-c3ccccc3)cc2)C(=O)c2cccc3ccccc23)c2cc(OCCCO)ccc2N1C(=O)c1ccc(-c2ccccc2)cc1 (stereo not given in full),-0.333,0.4,0.672,-1.05 (inactive),0.164,0.366,-0.192,0.269,-0.111,1.09,0.431,-0.133,-0.351,0.468,0.553,-0.187,-0.0793,-0.443,0.951,0.445
C=C(/C(=C/C[C@H](OC(C)=O)c1ccc(CO)o1)c1cc(C(=O)OC)ccc1OC)C(C)C,-0.415,-0.0153,-0.0899,-0.0448 (inactive),0.505,-0.196,-0.455,0.397,0.0625,0.463,-0.3,-2.22,-0.183,-0.0278,-0.061,-0.0506,0.318,0.168,0.0916,-0.829
CCCCCN1CC=CC23O[C@@H]4C=CCCOC(=O)C4[C@H]2C(=O)N(CCCCCO)[C@@H]3C1=O (stereo not given in full),-0.158,-0.287,0.249,-0.978 (inactive),-0.8,-0.299,-1.16,-1.15,-0.503,0.516,-0.168,-0.605,-0.368,-0.339,-0.578,-0.096,-0.243,-0.178,0.884,-0.99
Cc1ccccc1C(O)C1C=CC2C(=O)N(c3ccccc3)C(=O)C2N1Nc1ccc(C(C)C)cc1 (stereo not given),0.623,0.456,0.857,0.26 (inactive),0.971,1,0.304,1.23,-0.372,0.625,0.944,1.11,0.262,1.22,0.618,-0.0721,0.14,0.209,0.0331,1.16
C=CC[C@@]1(C(=O)NCCN2CCOCC2)N=C(c2ccc(OCCCO)cc2)O[C@@H]1c1ccccc1N=[N+]=[N-],0.241,1.09,1.03,-0.656 (inactive),0.0038,-0.142,0.539,0.255,-0.0358,1.72,0.446,-1.23,0.187,1.26,0.581,-0.1,-0.215,-0.0119,1.76,0.841
Cc1ccc([C@@H]2C[C@@H](Sc3ccccc3)[C@H](C(=O)O)CN2S(=O)(=O)c2ccc(C)cc2)cc1,1.31,0.055,0.874,-0.521 (inactive),1.37,1.34,0.271,0.968,-0.0594,0.289,1.47,-0.733,0.0973,1.66,0.481,0.0219,0.408,1.55,1.17,1.69
O=C1C[C@@](C(=O)NCCN2CCOCC2)(c2ccc([N+](=O)[O-])cc2)[C@@H](c2ccc(CO)cc2)N1CC12CC3CC(CC(C3)C1)C2,0.866,0.104,0.638,2.36 (inactive),1.22,1.32,0.86,1.3,0.912,0.403,1.47,-3.14,0.745,1.06,-0.0933,-0.0445,-0.16,-0.377,0.651,1.7
CN(C)C(=O)[C@]1(Cc2ccccc2N=[N+]=[N-])N=C(c2ccc(OCCCO)cc2)O[C@@H]1c1ccccc1N=[N+]=[N-],1.11,1.72,1.01,-0.727 (inactive),0.885,-0.0929,0.405,1.3,0.172,1.14,1.38,-2.69,0.116,1.7,0.497,-0.0179,0.0796,1.39,2.54,1.22
